Values joined by “and” are separate entries in the source; they are usually repeats but may differ in a detail not shown here. Identical values can stand only once. Records with an inconclusive call do not appear. Active and inactive are the calls of the source. Calls come from the whole dose curve; as a rule, active = well fitted activation curve with a large enough effect in the signal ratio; inconclusive = small, poorly fitted or top-dose-only effect, or effect the other way, or a change in a side signal; inactive = flat fitted curve, though single readings scatter; the % refers to the signal ratio.
Test: qHTS assay for small molecule agonists of the antioxidant response element (ARE) signaling pathway (AID 651741)
Details: HepG2 ARE-bla reporter, beta-lactamase FRET ratio, 16 h; series mostly up to 96 µM
From the text: National Center for Advancing Translational Sciences [NCATS]
NIH Chemical Genomics Center [NCGC]
U.S. Environmental Protection Agency [EPA]
National Institutes of Environmental Health Sciences [NIEHS]
National Toxicology Program [NTP]
Oxidative stress has been implicated in the pathogenesis of a variety of diseases ranging from cancer to neurodegeneration. The antioxidant response element (ARE) signaling pathway plays an important role in the amelioration of oxidative stress. The CellSensor ARE-bla HepG2 cell line (Invitrogen) can be used for analyzing the Nrf2/antioxidant response signaling pathway. Nrf2 (NF-E2-related factor 2) and Nrf1 are transcription factors that bind to AREs and activate these genes. The CellSensor ARE-bla Hep G2 cell line contains a beta-lactamase reporter gene under control of the Antioxidant Response Element (ARE) stably integrated into HepG2 cells. The activation of the report gene under culture conditions can be detected by fluorescence intensity. This cell line can be used to screen chemicals in a 1536-well plate format and to identify agonists that induce oxidative stress.
The ARE-bla cells were dispensed at 2,000 cells/5 ul/well in 1536-well black wall/clear bottom plates using a Multidrop dispenser. After the assay plates were incubated at a 37 C/5% CO2 incubator for 5 hours, 23 nL of compounds dissolved in DMSO, positive controls or DMSO only was transferred to the assay plate by a pin tool. The plates were incubated at 37 C for 16 hours. After 1 uL of LiveBLAzer B/G FRET substrate was added using a Flying Reagent Dispenser, the plates were incubated at room temperature for 2 hours, and fluorescence intensity was measured by an Envision plate reader.
Potency is the fitted concentration of half-maximal effect.

Row | SMILES | Potency
1 | c1ccc2sc(SSc3nc4ccccc4s3)nc2c1 | 26.6 µM (active)
2 | O=C(Nc1ccccc1)c1cc([N+](=O)[O-])ccc1Cl | 1.22 µM (active)
3 | NCCO | inactive
4 | O=C(O)[C@H](O)[C@@H](O)[C@H](O)[C@H](O)CO | inactive
5 | Nc1cc(-c2ccncc2)c[nH]c1=O | inactive
6 | CN1[C@@H]2CC[C@H]1CC(OC(=O)C(CO)c1ccccc1)C2 (stereo partly specified) | inactive
7 | CN(C)c1ccc(N=NS(=O)(=O)O)cc1 | 37.6 µM (active) and 24.3 µM (active)
8 | O=c1cc(-c2ccccc2)oc2ccccc12 | 4.61 µM (active) and 5.45 µM (active)
9 | N=C1N=C(N)c2cc3ccccc3cc21 | 16.8 µM (active)
10 | COc1cc(/C=C/C(=O)CC(=O)/C=C/c2ccc(O)c(OC)c2)ccc1O | 25.9 µM (active)
11 | CCCCCCCCCCCCCCCCCC(=O)O | inactive
12 | Nc1ccc(O)c(C(=O)O)c1 | inactive
13 | S=c1[nH]c2ccccc2s1 | 37.6 µM (active) and 27.3 µM (active)
14 | Nc1ccc(O)c([N+](=O)[O-])c1 | 26.6 µM (active) and 24.3 µM (active)
15 | CC(C)NCC(O)COc1cccc2ccccc12 (stereo unspecified) | inactive
16 | Nc1nc2ccc([N+](=O)[O-])cc2s1 | 66.8 µM (active)
